Screening data (PubChem)
DRD3 antagonist – qHTS of D3 Dopamine Receptor Antagonist: qHTS | D(3) dopamine receptor (Homo sapiens), P35462 | D3R cells, DiscoveRx beta-arrestin luminescence, antagonist mode; stronger effect = lower value | max response, negative = inhibition, % | 2.5% of 360,000 active; in the data active = max response below about -50%; inconclusive = no clear call, values can overlap the other calls; note: % is set by controls: 0 for no effect and ±100 for the full control effect
Target sequence (P35462 whole entry, looked up): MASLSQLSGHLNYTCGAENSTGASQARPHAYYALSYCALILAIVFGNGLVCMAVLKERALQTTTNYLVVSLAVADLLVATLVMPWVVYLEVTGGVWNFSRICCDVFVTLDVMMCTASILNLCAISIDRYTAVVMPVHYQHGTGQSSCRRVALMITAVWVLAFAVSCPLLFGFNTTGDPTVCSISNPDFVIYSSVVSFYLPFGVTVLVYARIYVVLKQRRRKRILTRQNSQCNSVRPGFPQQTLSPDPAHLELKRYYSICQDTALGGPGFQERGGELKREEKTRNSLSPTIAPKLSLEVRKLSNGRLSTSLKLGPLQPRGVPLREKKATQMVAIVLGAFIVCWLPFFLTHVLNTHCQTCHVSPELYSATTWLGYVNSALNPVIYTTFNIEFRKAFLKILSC
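Cells expressing the human receptor were seeded at 1500 cells/well, incubated overnight at 37 degrees C in 5% CO2, then exposed to library compounds with dopamine controls for 90 minutes at 37 degrees C before luminescent detection.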
DRD3 agonist – qHTS of D3 Dopamine Receptor Agonist: qHTS; max activation, %; D(3) dopamine receptor (Homo sapiens), P35462; 0.58% of 410,000 active; D3R DiscoveRx beta-arrestin cells, luminescence, 90 min; in the data active = max activation above about 30%; note: 0% is about no effect
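Agonist mode: compounds and dopamine controls were applied to plated cells for 90 min at 37 degrees C after an overnight attachment at 1500 cells/well. Luminescent read-out followed 30 - 60 minutes at room temperature with DiscoveRx detection reagent.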
uPA surface inh – qHTS for Inhibitors of Cell Surface uPA Generation; cell surface uPA generation assay, qHTS; Potency, µM (doses to about 38.3 µM), without a hit: at the highest dose activity change, negative = inhibition, most hits filed as inhibitors; AID 540303, 2011; 0.31% of 330,000 active; active = well fitted inhibition curve with a large enough effect; inconclusive = small, poorly fitted or top-dose-only effect; inactive = no such curve, though single readings can be large or run the other way; tested in mouse RAW 264.7 cells; note: potency is the fitted concentration of half-maximal effect; % is set by controls: 0 for no effect and ±100 for the full control effect; nearly all actives have a fitted effect of over 55% in size
RGS4 inh – Inhibitors of Regulator of G Protein Signaling (RGS) 4: qHTS | Transcreener GDP fluorescence polarization, RGS4-accelerated GTP hydrolysis | Potency, µM (top dose mostly 114 µM), for inactives: at the top dose activity change, negative = inhibition, usual class: inhibitors | 0.039% of 390,000 active | AID 504845, 2011; active = well fitted inhibition curve with a large enough effect; inconclusive = small, poorly fitted or top-dose-only effect; inactive = no such curve, though single readings can be large or run the other way; note: potency is the fitted concentration of half-maximal effect; % is set by controls: 0 for no effect and ±100 for the full control effect; nearly all actives have a fitted effect of over 75% in size
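MLSMR compounds (23 nl, pin-transferred) preincubated 10 min at room temperature with a 500nM (2x) first reagent, then RGS4 at 900nM (2x) plus Transcreener GDP mix added; fluorescence polarization (620/688 nm) read before and after 90 min at 30 °C.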
Numbers without * were called inactive; ? = inconclusive; · = no result given; [ ] = another dose, or the depositor's remark. Compounds with a hit are over-represented: about 3.1% of the library has one in this group of screens.

SMILES	DRD3 antagonist	DRD3 agonist	uPA surface inh	RGS4 inh
Cc1nc(N2CCCC2)c2c(C(=O)N3CCN(c4cc(Cl)ccc4C)CC3)c(C)oc2n1	·	-5.6	·	9.6%
Cc1cc(C(=O)NCc2ccccc2)c2c(C)nn(-c3cccc(F)c3)c2n1	·	9.9	·	9.0%
CC(C)N1C(=O)NC2(c3ccccc3)N(C)C(=O)N(C)C12c1ccccc1 (configuration not stated)	2.4	2.4	3.1%	12.4%
COc1ccc(-n2nc([N+](=O)[O-])c(=NCCCN3CCCC3=O)n2O)cc1	0.0	2.7	11.2µM*	32.7%
COc1ccc(C(=O)O)nc1C	5.7	2.1	-2.2%	9.7%
C/C=C1\COC(C(=O)NCc2ccccn2)(C(F)(F)F)C=C1C=C(C)C (configuration not stated)	·	·	·	-32.0%
CN1CCN(C(=O)CCCN2C(=O)/C(=C/c3ccccc3)SC2=S)CC1	-24.6	-4.9	-2.9%	0.4%
CC(N)(Cc1ccc(O)c(O)c1)C(=O)O (configuration not stated)	·	·	·	10.6µM*
COc1ccc(/C=N/Nc2cc(C)nc(N3CCOCC3)n2)cc1OC	50.2	0.7	-1.1%	-11.7%
FC(F)(F)c1ccc(N2CCN(Cc3ccc4c(c3)OCO4)CC2)nc1	0.0	-57.6	-12.3%	11.3%
COc1cccc(NC(=O)c2nn(-c3ccc(C)cc3)c(=O)n(C)c2=O)c1	·	-7.6	·	-30.9%
Cc1nn(Cc2n[nH]c(=S)n2Cc2ccccc2)c(C)c1Cl	-87.3*	-1.1	3.9%	-47.4%
COc1ccc([C@H]2CC(=O)C=C(c3cccc4c3Oc3ccccc3S4)C2)cc1OC	144.8	75.1*	-12.6%	-1.5%
O=C(NC1CCCCC1)N1CCCC(c2nc3ccccc3[nH]2)C1 (configuration not stated)	-125.7*	-18.1	4.6%	-21.9%
Fc1ccc(-c2noc3ncnc(NC4CCCCC4)c23)cc1	·	-1.8	·	6.0%
Cc1cc2nc(C(C)(C)C)c(Cc3ccccc3)n2c(C)c1Br	-97.1*	-20.6	·	·
COc1cc(-c2nc3nc[nH]n3c2Nc2ccc(C(C)C)cc2)ccc1O	·	-5.0	·	-6.8%
O=C1CCCN1CCCN=c1c([N+](=O)[O-])nn(-c2ccc(Cl)cc2)n1O	-11.2	3.9	-15.9%	-11.3%
CC1CCN(CCCCOc2ccc(C(C)(C)C)cc2)CC1	-88.2*	-19.6	-10.7%	-6.2%
O=C1c2ccccc2S(=O)(=O)c2cc(N3CCC(C(=O)N4CCCCC4)CC3)ccc21	49.2	38.5*	-16.1%	-17.4%
CCOc1ccc(CCNC(=O)c2cc3c(s2)-c2c(C)cccc2OC3)cc1	·	-13.0	·	31.1%
COc1cc(OC)cc(C(=O)NCC(=O)N2CC=C(c3ccccc3)CC2)c1	-5.5	-19.1	4.47µM*	-29.1%
CC(=O)Nc1ccc(S(=O)(=O)Nc2cccc3cccnc23)cc1	-17.7	-1.1	-7.6%	1.0%
COC(=O)N/N=C/c1cc(N=Nc2ccccc2Cl)ccc1O	-91.3*	-21.7	?	-12.4%[56.9 µM]
NC(=O)CSc1nc2ccc(NC(=O)COc3ccccc3Cl)cc2s1	·	1.4	·	-38.0%
SMILES	DRD3 antagonist	DRD3 agonist	uPA surface inh	RGS4 inh
CCc1ccc(-n2c(=O)c3sc4ccccc4c3n(Cc3cccc(F)c3)c2=O)cc1	·	0.7	·	2.5%
Cc1ccc(CNS(=O)(=O)c2c(C(=O)N3CCC(C)CC3)c(C)n(C)c2C)cc1	·	0.6	·	-0.1%
COc1ccc(NC(=O)CCC(=O)c2cccs2)cc1Cl	0.0	-6.2	-8.7%	-10.0%
COc1ccc(NC(=O)COC(=O)CN2C(=O)c3ccccc3C2=O)cc1	-54.3*	-8.2	0.4%	3.4%
CC(=O)c1sc(N/N=C\c2c(O)ccc3ccccc23)nc1C	-54.3*	-9.9	-6.7%	?
NC(=O)N[C@@H](CCC(=O)O)C(=O)O	·	-7.3	·	·
N=C(N)CCCOc1ccccc1-c1ccccc1	-17.2	-6.6	1.7%	-8.1%
